Experimental data reported in the supplement of paper PMC7156485.
Structures can show the parent of a compound that is named as a salt. ± gives the standard deviation of the averaged measurements.

Assays:
Details in all cases: concentration: 10 µM; 24 h
HCC1569 [1] = assay: cell number relative to DMSO (% of DMSO); higher = more cells (less growth inhibition / toxicity)
Summary of the method: (§1)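 H1.0 nuclear intensity or cell number is stated as percent of the plate control, based on the median of replicates, and HCC1569 values were smoothed for positional effects. These came from HCC1569 and TDF cells treated with compounds at 10 µM for 24 h at 37 °C in triplicate, then fixed in 3.7% formaldehyde and stained with a rabbit anti-H1.0 antibody, an AlexaFluor 647 secondary and DAPI.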

TDF [2] = assay: as above
Summary of the method: as §1

TDF [3] = assay: H1.0 immunofluorescence intensity relative to DMSO (% of DMSO); higher = stronger H1.0 induction, active = 120 or more
Summary of the method: as §1

HCC1569 [4] = assay: H1.0 immunofluorescence intensity relative to DMSO (% of DMSO); higher = stronger H1.0 induction, active = 140 or more
Summary of the method: as §1
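For H1.0 immunofluorescence intensity relative to DMSO in this document: TDF is a line of transformed human dermal fibroblasts of mesenchymal origin.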
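For cell number relative to DMSO in this document: TDF denotes transformed human dermal fibroblasts of mesenchymal origin.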

| Structure (SMILES) | cell number (HCC1569 [1]) | cell number (TDF [2]) | H1.0 immunofluorescence intensity (TDF [3]) | H1.0 immunofluorescence intensity (HCC1569 [4]) |
| --- | --- | --- | --- | --- |
| CNc1ccc2oc(CC3OC4(CCC3C)OC(C(C)C(=O)c3ccc[nH]3)C(C)CC4C)nc2c1C(=O)O (stereo unspecified) [Calcimycin] | 43.8 | 23.3 | 180 (active) | 128 (inactive) |
| COc1ccc2c(c1OC)C(=O)OC2C1c2cc3c(cc2CCN1C)OCO3 (single isomer, unassigned; (+)) [(+)-Hydrastine] | 98.7 | 104 | 96.4 (inactive) | 89.2 (inactive) |
| CC(C)N(CCC(C(N)=O)(c1ccccc1)c1ccccn1)C(C)C.O=P(O)(O)O (stereo unspecified) | 99.8 | 101 | 103 (inactive) | 102 (inactive) |
| CC(N)Cc1c[nH]c2ccc(O)cc12.O=C(O)C=CC(=O)O (stereo not drawn) [alpha-Methyl-5-hydroxytryptamine maleate] | 99.8 | 104 | 90.3 (inactive) | 87.9 (inactive) |
| COc1ccc2[nH]cc(CCN)c2c1.Cl [O-Methylserotonin hydrochloride] | 96.9 | 97.6 | 89.1 (inactive) | 106 (inactive) |
| CN(C)C(=O)Oc1cccc([N+](C)(C)C)c1.[Br-] [Neostigmine bromide] | 107 | 98.4 | 89.5 (inactive) | 89.4 (inactive) |
| CCCCCCCCC(=O)NCc1ccc(O)c(OC)c1 [N-Vanillylnonanamide] | 76.7 | 81.3 | 107 (inactive) | 160 (active) |
| CCN(CC)C(=O)NC1C=C2c3cccc4[nH]cc(c34)CC2N(C)C1.O=C(O)C=CC(=O)O (stereo not drawn) [R(+)-Lisuride hydrogen maleate] | 103 | 117 | 91.4 (inactive) | 92.7 (inactive) |
| N#CC(C#N)=Cc1ccc(O)c(O)c1 [Tyrphostin 23] | 92.8 | 93.1 | 94.4 (inactive) | 102 (inactive) |
| Cl.OCC1C(O)C(O)C2C(O)CCN12 (stereo unspecified) | 101 | 111 | 97 (inactive) | 97.5 (inactive) |
| Cl.O=C(OC1CCN(CCCl)CC1)C(c1ccccc1)c1ccccc1 [4-Diphenylacetoxy-N-(2-chloroethyl)piperidine hydrochloride] | 98.2 | 94.9 | 89.5 (inactive) | 87.6 (inactive) |
| CC(=O)OC1CC2CCC3C(CCC4(C)C3CC([N+]3(C)CCCCC3)C4OC(C)=O)C2(C)CC1[N+]1(C)CCCCC1.[Br-].[Br-] (stereo unspecified) [Pancuronium.2Br] | 100 | 92 | 93.9 (inactive) | 102 (inactive) |
| CCCN1CCOC2c3cc(O)ccc3OCC21.Cl (stereo not drawn) [S(+)-PD 128,907 hydrochloride] | 103 | 104 | 93.3 (inactive) | 100 (inactive) |
| Cl.Cl.Fc1ccc(C(OCCN2CCN(CCCc3ccccc3)CC2)c2ccc(F)cc2)cc1 | 81 | 69.8 | 96.7 (inactive) | 124 (inactive) |
| c1ccc2c3c([nH]c2c1)CNCC3 [Noreleagnine] | 103 | 108 | 92.6 (inactive) | 88.4 (inactive) |
| C=CCN1CCC23c4c5ccc(O)c4OC2C(=NN=C2CCC4(O)C6Cc7ccc(O)c8c7C4(CCN6CC=C)C2O8)CCC3(O)C1C5.Cl.Cl (stereo unspecified) [Naloxonazine dihydrochloride] | 77.5 | 62.9 | 126 (active) | 121 (inactive) |
| NC(=S)NN=Cc1coc2ccccc2c1=O.[Cl][Cu][Cl] | 96.2 | 86 | 105 (inactive) | 100 (inactive) |
| NCCc1c[nH]c2ccc(C(N)=O)cc12.O=C(O)C=CC(=O)O [5-Carboxamidotryptamine maleate] | 100 | 103 | 91.3 (inactive) | 87.6 (inactive) |
| Br.COC1CC=C2CCN3CCC4=C(CC(=O)OC4)C23C1 (stereo not drawn) [Dihydro-beta-erythroidine hydrobromide] | 104 | 98.2 | 91.6 (inactive) | 93.8 (inactive) |
| O=[N+]([O-])C=Cc1ccc2c(c1)OCO2 [Syk Inhibitor III] | 37.1 | 33.2 | 122 (active) | 99.6 (inactive) |
| CCCN(CCC)C1Cc2cc(OC)c(OC)cc2C1.O=C(O)C=CC(=O)O | 103 | 107 | 97.7 (inactive) | 102 (inactive) |
| CC1=C(O)C(=O)C2OC2C1=O (single isomer, unassigned; (-)) | 80 | 98.1 | 96.7 (inactive) | 117 (inactive) |
| CN(C)C(=O)C(CCN1CCC(O)(c2ccc(Cl)cc2)CC1)(c1ccccc1)c1ccccc1.Cl [Loperamide hydrochloride] | 84.8 | 88.6 | 102 (inactive) | 122 (inactive) |
| COc1ccc(OC)c(C(O)C(C)N)c1.Cl (stereo unspecified) [Methoxamine hydrochloride] | 101 | 106 | 95.2 (inactive) | 94.3 (inactive) |
| c1cncc(C2CCCCN2)c1 (racemic) | 102 | 110 | 96 (inactive) | 84.1 (inactive) |

| Structure (SMILES) | cell number (HCC1569 [1]) | cell number (TDF [2]) | H1.0 immunofluorescence intensity (TDF [3]) | H1.0 immunofluorescence intensity (HCC1569 [4]) |
| --- | --- | --- | --- | --- |
| CC12CCC(O)CC1CCC1C2CCC2(C)C(c3ccc(=O)oc3)CCC12O (stereo unspecified) [Bufalin] | 52.7 | 45 | 114 (inactive) | 107 (inactive) |
| CCC(C)C=C(C)C=CC1=CC2=C(Cl)C(=O)C(C)(OC(C)=O)C(=O)C2=CO1 (stereo unspecified) [Sclerotiorin] | 97.9 | 96.1 | 95.7 (inactive) | 95.1 (inactive) |
| CCC=CCC(C=CC=CCC=CCC=CCCCC(=O)O)OO (stereo unspecified) | 101 | 92.8 | 92.7 (inactive) | 102 (inactive) |
| C=C1C2CC3(C1O)C1CC4C5(C)CCC(O)C4(C1N(CC)C5)C3CC2=O (stereo unspecified) [Songorine] | 101 | 108 | 90 (inactive) | 91.7 (inactive) |
| N#CC(C#N)=Cc1cc(O)c(O)c(O)c1 [Tyrphostin 25] | 91.1 | 89.8 | 102 (inactive) | 113 (inactive) |
| CC(C)C1(NC(=O)C2CC3c4cccc5[nH]cc(c45)CC3N(C)C2)OC2(O)C3CCCN3C(=O)C(Cc3ccccc3)N2C1=O.CS(=O)(=O)O (stereo unspecified) [Dihydroergocristine methanesulfonate] | 91.8 | 109 | 106 (inactive) | 126 (inactive) |
| CC(CCc1ccccc1)NC(C)C(O)c1ccc(O)cc1.Cl (stereo unspecified) [Buphenine.HCl] | 101 | 104 | 90 (inactive) | 115 (inactive) |
| O=C(NCCN1CCC2(CC1)C(=O)NCN2c1cccc(F)c1)c1ccc(F)c(F)c1 | 92.7 | 92.3 | 110 (inactive) | 107 (inactive) |
| COc1cc(C=C(C#N)C#N)cc(O)c1O [Tyrphostin AG 34] | 102 | 97.9 | 96.3 (inactive) | 114 (inactive) |
| CCN(CC)C(=O)NC1C=C2c3cccc4[nH]cc(c34)CC2N(C)C1 (stereo not drawn) [S-(-)-Lisuride] | 101 | 105 | 95.5 (inactive) | 93.6 (inactive) |
| CCCCCC=CCC=CCC=CCCCCCCC(=O)NCCO [Anandamide (20:3,n-6)] | 101 | 97.4 | 102 (inactive) | 103 (inactive) |
| CC1CCC2C(C)C(=O)OC3OC4(C)CCC1C32OO4 (stereo unspecified) [Artemesinin] | 102 ± 2.5 | 97.4 ± 2.2 | 95.9 (inactive) | 116 (inactive) |
| CC1=C2C3OC(=O)C(C)C3CCC2(C)C=CC1=O (stereo unspecified) [Santonin] | 103 | 97.9 | 95.5 (inactive) | 92.6 (inactive) |
| Cl.FC(F)(F)c1cccc(C2=CCN(CCc3ccc4ccccc4c3)CC2)c1 | 109 | 96.7 | 96.3 (inactive) | 100 (inactive) |
| CCCN1CCCC2Cc3[nH]ncc3CC21.Cl (single isomer, unassigned; (-)) [(-)-Quinpirole hydrochloride] | 99.3 | 101 | 87.5 (inactive) | 100 (inactive) |
| CC=C(C)C(=O)OC1C(C)=C2C(C1OC(=O)CCCCCCC)C(C)(OC(C)=O)CC(OC(=O)CCC)C1(O)C2OC(=O)C1(C)O (stereo unspecified) [Thapsigargin] | 62.4 | 44.2 | 130 (active) | 195 (active) |
| NC(=O)COc1c(F)cc(SCCNS(=O)(=O)c2ccccc2)cc1F | 106 | 102 | 93.5 (inactive) | 106 (inactive) |
| O=C(O)c1cc[c]([Hg][Cl])cc1 [4-Chloromercuribenzoic acid] | 102 | 111 | 91.8 (inactive) | 92.6 (inactive) |
| O=C(O)C1CCN1 [L-azetidine-2-carboxylic acid] | 100 | 103 | 92.3 (inactive) | 92 (inactive) |
| Cl.NCCc1c[nH]c2ccccc12 [Tryptamine hydrochloride] | 99.1 | 98.5 | 95.5 (inactive) | 97.2 (inactive) |
| CC(C)(C)c1cc(C=C(C#N)C#N)cc(C(C)(C)C)c1O [Tyrphostin A9] | 54.6 | 47 | 117 (inactive) | 87.7 (inactive) |
| Nc1ncnc2c1ncn2C1OC(COP(=O)(O)CP(=O)(O)OP(=O)([O-])[O-])C(O)C1O.[Li+].[Li+] (stereo not drawn) [alpha,beta-Methylene adenosine 5'-triphosphate dilithium] | 102 | 109 | 87.9 (inactive) | 96.4 (inactive) |
| COc1ccc(C(CN(C)C)C2(O)CCCCC2)cc1 (stereo unspecified) [Venlafaxine] | 102 | 107 | 106 (inactive) | 110 (inactive) |
| N[C@@](CF)(Cc1cnc[nH]1)C(=O)O [MK-453 hydrochloride] | 101 | 103 | 100 (inactive) | 91.5 (inactive) |
